# Bioassay records from PubChem.
# Rows were chosen to be rich in hits. Some 27% of all compounds tested hit in one or more screens of this group.
# CYP2C19 inh – blockers of cytochrome P450 2C19 activity – biochemical, luminescence, ADME assay, primary screen. P33261. CYP2C19 Supersomes, luciferin-H EGE luminescence, 30 min. inhibition, % at 5 µM. 21% of 96,000 active. AID 778, 2007;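 active = CYP2C19 inhibition above a set limit at 5 µM in the primary screen, cut at about 50% in these data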;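 note: plate controls were negative control wells for no effect and 2.5 mM tranylcypromine positive control for full effect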
# Cav3 T inh – Cav3.2 calcium influx blockers – cell-based, Fluo-4 calcium fluorescence, FDSS, MLSMR library, primary screen; B-score at 10 µM; Cav3.2-expressing cells; stronger effect = lower value; AID 449739, 2010; 4% of 100,000 active; Voltage-dependent T-type calcium channel subunit alpha-1H (Homo sapiens), O95180;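 active = single-dose well whose peak fluorescence ratio is a statistical outlier from its plate by either plate-standardised score or position-corrected B-score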
# CYP2C19 activ – human CYP2C19 activators, primary screen, biochemical, luminescence; Cytochrome P450 2C19 (Homo sapiens), P33261; recombinant CYP2C19, luciferin-H EGE luminescence; stronger effect = higher value; 0 = fully inhibited enzyme, 1 = untreated enzyme; activation factor at 5 µM; 96,000 tested, under 10 active; AID 1025, 2008;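 active = activation factor of at least 2 at 5 µM in the primary screen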;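 note: 0 = wells with 2.5 mM tranylcypromine and 1 = vehicle-only wells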
# CYP2C9 act – human CYP2C9 activators, primary screen, biochemical, luminescence | 1.4% of 96,000 active | recombinant CYP2C9, luciferin-H conversion; stronger effect = higher value; factor 1 = untreated enzyme, 0 = blocked | activation factor at 5 µM;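 active = activation factor of 2 or more for CYP2C9 at a 5 µM dose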;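 note: 0 = sulfaphenazole-blocked wells and 1 = vehicle-only wells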
# CYP2C9 inh – blockers of cytochrome P450 2C9 activity – biochemical, luminescence, ADME assay, primary screen; 20% of 96,000 active; CYP2C9 Supersomes, luciferin-H conversion; inhibition, % at 5 µM;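 active = blocking of liver enzyme CYP2C9 beyond about 50% at 5 µM, limit read from the data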
# Pyk2 oligo antag – antagonists of Pyk2 self-association, primary screen, Q293 cells, FERM NanoBiT luminescence, HTS | AID 1347419, 2020 | stronger effect = lower value | z-score (the deposit names both 25 µM and 10 µM) | 0.83% of 99,000 active | Protein-tyrosine kinase 2-beta (Homo sapiens), Q14289;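 active = Z-score of -3 or lower, scaled per plate to the spread of control and sample wells; inactive = z-score above -3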;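 note: negative z-score means lost luminescence so less FERM oligomerization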
# * = called active by the depositor; · = no result shown.
SMILES,CYP2C19 inh,Cav3 T inh,CYP2C19 activ,CYP2C9 act,CYP2C9 inh,Pyk2 oligo antag
Cc1cc(C(=O)CSc2n[nH]c(N)n2)c(C)n1-c1ccccc1,87.4*,-2.64,0.1,0.4,58.2*,-0.41
COc1ccc(C(=O)NC(=S)Nc2nc(C)c(C(=O)N(C)C)s2)cc1,-2.3,0.062,1,0.4,63.3*,0.94
O=C(COc1ccc2ccccc2c1)Nc1ccc(S(=O)(=O)N2CCCCCC2)cc1,·,-0.897,·,·,·,1.07
Cc1cccc2cc(CN(CCN(C)C)C(=S)Nc3ccccc3)c(=O)[nH]c12,·,·,·,·,·,-0.69
O=C(CSc1n[nH]c(-c2ccncc2)n1)Nc1ccccn1,50.0*,-0.0157,0.5,0.2,76.7*,-0.14
O=C(c1ccc(CS(=O)(=O)c2c(Cl)cccc2Cl)o1)N1CCCC1,19.8,0.156,0.8,1.6,-56.6,·
CCCCn1c(=N)n(CC(O)COc2cccc(C)c2)c2ccccc21 (stereo not drawn),20.1,·,0.8,1,0.7,0.95
O=C(c1coc2ccccc2c1=O)N1CCN(c2cccc(C(F)(F)F)c2)CC1,23.5,·,0.8,0.5,53.0*,-1.47
Cc1ccc(-c2cc(C(=O)Nc3c(C#N)cnn3C)no2)cc1,-15.4,0.0456,1.2,0.4,56.1*,-0.09
O=S(=O)(NCc1cccnc1)c1ccc2c(c1)OCCO2,·,1.24,·,·,·,-0.05
CCOC(=O)C(NCc1ccccc1OC)(NC(=O)c1ccccc1)C(F)(F)F (stereo not drawn),47.5,-0.142,0.5,0.4,62.9*,1.25
CCOC(=O)CNC(=O)c1sc(NC(=O)c2ccccc2)nc1C,·,-0.0643,·,·,·,-0.22
O=C(CCN1C(=O)c2ccccc2C1=O)N1CCN(Cc2ccc(Cl)cc2Cl)CC1,17.2,-6*,0.8,0.6,43.1,0.24
Cc1ccc(C)c(CN2C(=O)C3CCCN3c3ccc(S(=O)(=O)N4CCOCC4)cc32)c1 (stereo not drawn),·,0.57,·,·,·,·
Fc1ccccc1Cn1nnc2c(NCc3ccccn3)ncnc21,31.0,-0.0613,0.7,2.8*,-178.9,-0.08
COc1cccc(-n2c(SCC(N)=O)nnc2-c2c[nH]c3ccccc23)c1,89.2*,0.726,0.1,0.7,30.7,·
Cc1cc(N2CCCCC2)n2nc(C)c(-c3ccccc3)c2n1,15.8,0.197,0.8,0.6,39.3,-0.34
O=S(=O)(c1ccc2c(c1)OCCO2)N1CCN(Cc2ccccc2)CC1,81.9*,-0.687,0.2,1.4,-40.2,-2.6
COc1cccc(NC(=O)C2C3C=CC(O3)C2C(=O)NCc2cccnc2)c1 (stereo not drawn),11.5,0.294,0.9,1,3.6,0.03
COc1ccc(C2CC(C(F)(F)F)n3ncc(C(=O)Nc4cccc(O)c4)c3N2)cc1OC (stereo not drawn),18.9,0.599,0.8,0.5,50.2*,-1.42
Cc1occc1-c1nnc(SCC(=O)Nc2ccccc2)n1Cc1ccccc1,34.3,-2.53,0.7,0.4,61.9*,-0.84
COCCN1C(=O)c2ccc(C(=O)NCc3cccnc3)cc2C1=O,-3.8,-0.019,1,1,-1.7,-0.3
O=C(COC(=O)c1cnccn1)c1ccccc1,8.5,0.391,0.9,0.2,81.7*,0.09
COc1cc(S(=O)(=O)n2nc(C)cc2C)c(OC)cc1Cl,82.7*,-0.982,0.2,0.7,28.9,0.31
CCCCCc1nc2c(C#N)c(-c3ccc(Cl)cc3)ccn2n1,12.0,-1.17,0.9,0.4,57.9*,-0.58
Cc1cccc(C)c1NS(=O)(=O)c1ccc(F)cc1,98.7*,-1.77,0,0.3,75.0*,-0.64
CNC(=O)c1sc(N2N=C3/C(=C/c4ccccc4)CCCC3C2c2ccccc2)nc1C (stereo not drawn),32.9,-4.38*,0.7,0.7,33.5,-1.33
COc1cc(NS(=O)(=O)c2ccc(NC(=O)/C(=C\c3ccccc3OC)NC(=O)c3ccccc3)cc2)nc(OC)n1,2.5,0.0279,1,1,2.3,-1.01
